Potency and affinity values are given separately. Records with an inconclusive call do not appear. Entries that show only a call come without a potency. Calls of active or inactive are those of the source.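 How the source made its calls: active means in every test run, a fitted half-maximal concentration for signal decrease at or below twice the highest tested concentration; inconclusive means runs disagree, flat 30 to 70% decrease, or poor fit; inactive means the rest.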
Experiment: activation of miR-122 Renilla sensor silencing – cell-based, Huh7 psiCHECK-miR122, Renilla luciferase, cherry-picked, dose response (AID 651956)
Settings: Huh7 psiCHECK-miR122 Renilla luciferase reporter, 48 h; series mostly up to 35 µM

Compound | outcome
O=C(c1ccco1)N1CCN(C2CC(=O)N(c3ccccc3)C2=O)CC1 (centres undefined) | inactive
C[C@@H]1CN([C@@H](C)CO)S(=O)(=O)c2ccc(/C=C/c3ccccc3)cc2O[C@@H]1CN(C)C(=O)NC1CCCCC1 | inactive
COCC(=O)Nc1ccc2c(c1)C(=O)N(C)[C@@H]1CC[C@H](CC(=O)Nc3cn(C)nc3C)O[C@H]1CO2 | inactive
COc1ccccc1C#Cc1ccc2c(c1)O[C@H](CN(C)Cc1cccnc1)[C@H](C)CN([C@@H](C)CO)S2(=O)=O | inactive
CN1C(=O)c2cc(NC(=O)c3cccs3)ccc2OC[C@@H]2O[C@@H](CC(=O)N3CCOCC3)CC[C@H]21 | inactive
CNC(=O)C[C@@H]1CC[C@@H]2[C@@H](COc3ccc(NC(=O)NC(C)C)cc3C(=O)N2C)O1 | inactive
Fc1ccccc1-c1nc(-c2ccncc2)no1 | inactive
O=C(Nc1ccccc1N1CCN(C(=O)c2ccc(Cl)cc2)CC1)c1cccnc1 | inactive
CO[C@H]1CN(C)C(=O)c2cc(NC(=O)C3CC3)ccc2OC[C@H](C)N(CCc2ccccc2)C[C@H]1C | inactive
CCNC(=O)C[C@@H]1CC[C@H]2[C@@H](COc3ccc(NC(=O)Nc4ccc(F)cc4)cc3C(=O)N2C)O1 | inactive
CNC(=O)C[C@H]1CC[C@@H]2[C@H](COc3ccc(NC(=O)c4ccccc4OC)cc3C(=O)N2C)O1 | inactive
C[C@H]1CN([C@@H](C)CO)S(=O)(=O)c2ccc(C#Cc3ccccc3F)cc2O[C@@H]1CN(C)C(=O)c1ccc2c(c1)OCO2 | inactive
C/C=C/c1ccc([C@H]2[C@@H](CO)N(Cc3ccccn3)[C@H]2CNC(C)=O)cc1 | inactive
CCCNC(=O)C[C@H]1CC[C@@H]2[C@H](COc3ccc(NC(=O)c4cc(F)cc(F)c4)cc3C(=O)N2C)O1 | inactive
CC(C)CC#Cc1ccc([C@H]2[C@@H](CO)N3CCCCN(S(=O)(=O)Cc4ccccc4)C[C@H]23)cc1 | inactive
CCc1nc2sc(C)c(C)c2c(=O)n1CCO | inactive
Cc1ccccc1-c1nc(CN2CCCC(C(=O)NCCCN3CCOCC3)C2)c(C)o1 (centres undefined) | inactive
CCN(CC)CCOc1cccc(C(C)C)c1 | inactive
CCCNC(=O)Nc1ccc2c(c1)C(=O)N(C)[C@@H]1CC[C@H](CC(=O)O)O[C@H]1CO2 | inactive
CN(C)CCNc1nc2sc3c(c2c(=O)n1CCc1ccccc1)CCCCC3 | inactive

Compound | outcome
CN1C(=O)c2cc(NC(=O)Nc3ccccc3F)ccc2OC[C@@H]2O[C@H](CC(=O)O)CC[C@@H]21 | inactive
Cc1ccc(C2CC(C(F)(F)F)n3nc(C(=O)NCc4ccco4)cc3N2)cc1 (centres undefined) | inactive
CC(=O)N1[C@@H](CO)[C@@H](c2ccccc2)[C@@H]1CNC(=O)CN1CCOCC1 | inactive
COCC(=O)Nc1ccc2c(c1)C(=O)N(C)[C@@H]1CC[C@@H](CC(=O)OC)O[C@@H]1CO2 | inactive
CN1C(=O)c2cc(NC(=O)c3cccs3)ccc2OC[C@@H]2O[C@@H](CC(=O)O)CC[C@H]21 | inactive
C=CCNC(=S)NNC(=O)Cn1c(-c2ccccc2)cc(=O)n2ncnc12 | inactive
CCC(=O)NC[C@H]1[C@H](c2ccc(C3=CCCC3)cc2)[C@H](CO)N1C(C)=O | inactive
CCCC(=O)Nc1ccc2c(c1)C(=O)N(C)[C@@H]1CC[C@H](CC(=O)Nc3cn(C)nc3C)O[C@@H]1CO2 | inactive
COCC(=O)N(C)C[C@@H]1[C@H](c2ccc(-c3ccccc3)cc2)[C@@H](CO)N1C(C)=O | inactive
CN1C(=O)c2cc(NC(=O)c3cccc(F)c3)ccc2OC[C@@H]2O[C@@H](CC(=O)NC3CCC3)CC[C@@H]21 | inactive
CO[C@@H]1CN(C)C(=O)c2ccc(NS(=O)(=O)c3cccc(F)c3)cc2OC[C@@H](C)NC[C@H]1C | inactive
CCN(C[C@H]1N[C@H](CO)[C@H]1c1ccc(C2=CCCC2)cc1)C(=O)c1cccnc1 | inactive
NC(=O)c1csc(-c2ccncc2)n1 | inactive
CCCNC(=O)C[C@@H]1CC[C@H]2[C@@H](COc3ccc(NC(=O)c4ccc(C(F)(F)F)cc4)cc3C(=O)N2C)O1 | inactive
COCC(=O)Nc1ccc2c(c1)C(=O)N(C)[C@@H]1CC[C@H](CC(=O)N3CCc4ccccc4C3)O[C@H]1CO2 | inactive
COCC(=O)NC[C@@H]1[C@H](c2ccc(C3=CCCC3)cc2)[C@@H](CO)N1C(=O)C1CC1 | inactive
CC(=O)N1[C@H](CO)[C@H](c2ccccc2)[C@@H]1CN(C(=O)c1ccc(F)cc1)C(C)C | inactive
CCCNC(=O)N1C[C@@H]2[C@H](c3ccccc31)[C@@H](CO)N2C(=O)C1CCOCC1 | inactive
CN1C(=O)c2cc(NC(=O)c3ccc4c(c3)OCO4)ccc2OC[C@H]2O[C@H](CC(=O)O)CC[C@@H]21 | inactive

Source: PubChem BioAssay AID651956 (Broad Institute, 2012)
